Most compounds without a hit are left out; they make up all but 6.9% or so of the library.
IL1B secr inh – blocks inflammasome-driven IL-1 beta release | THP-1 LPS/ATP IL-1B secretion, AlphaLISA, 16 h; hits give low values | activity change, % at 57.5 µM | 360,000 tested, 4.7% active; in the data active = activity change below about -50%; inconclusive = mostly about -30% to -49%; also: % is scaled to controls: 0 for no effect and ±100 for the full control effect
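Secreted IL-1B measured by AlphaLISA bead assay after 16 h compound exposure of THP-1 cells; compounds (final up to 57.5 uM) added 1 h before LPS (250 ng/mL) and ATP (1.25 mM) stimulation; lower signal means less secretion.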
MCF10A rerep – induces DNA re-replication in MCF 10a normal breast cells; 350,000 tested, 2.9% active; MCF 10A DNA re-replication, Hoechst nuclear intensity, 48 h; Potency, µM (highest dose often 46.1 µM), for the others: top-dose activity, positive = re-replication, most hits filed as activators; AID 624296; also: potency is read from the fitted curve at half-maximal effect; % of control where 0% means no effect; nearly all actives have a fitted effect of over 50% in size
SW480 rereplic – DNA re-replication induction in SW480 cells; SW480 DNA re-replication, Hoechst DNA content imaging, 48 h; Potency, µM (doses to about 46.1 µM), without a hit: at the top dose re-replication activation, actives largely listed as activators; 340,000 tested, 1.8% active; AID 624297; also: potency is read from the fitted curve at half-maximal effect; % of control where 0% means no effect; nearly all actives have a fitted effect of over 55% in size
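250 cells/well; 23 nL cpd via pin tool; 48 hr, 37 C, 5% CO2; Hoechst 40 min; imager read of total nuclear intensity, ex 405/em 500-530 nm.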
Vif-A3F inh – Vif-A3F binding inhibition | HeLa A3F-eYFP + Vif (tagged APOBEC3F with the HIV-1 protein that degrades it), YFP fluorescence increase | Potency, µM (titrated, usually from 46.1 µM), for the others: top-dose activity, negative = active | 390,000 tested, 0.2% active; also: potency is read from the fitted curve at half-maximal effect; % of control where 0% means no effect; nearly all actives have a fitted effect of over 65% in size
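HeLa cells stably expressing A3F-eYFP plus Vif, plated and incubated overnight at 37 deg C, then exposed to compounds overnight at 37 deg C. Blocked degradation read as raised yellow fluorescence (Ex 488/Em 500-530).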
Vif-APOBEC3G blk – inhibitors of Vif-APOBEC3G interaction; Potency, µM (doses to about 46.1 µM), for the others: at the highest dose activity, negative = active, most hits filed as inhibitors; Q9HC16; HeLa A3G-eYFP + Vif (tagged APOBEC3G with the HIV-1 protein that degrades it), YFP fluorescence, overnight; 410,000 tested, 0.076% active; also: potency is read from the fitted curve at half-maximal effect; % is scaled to controls: 0 for no effect and ±100 for the full control effect; nearly all actives have a fitted effect of over 60% in size
Target sequence (Q9HC16 whole entry, looked up): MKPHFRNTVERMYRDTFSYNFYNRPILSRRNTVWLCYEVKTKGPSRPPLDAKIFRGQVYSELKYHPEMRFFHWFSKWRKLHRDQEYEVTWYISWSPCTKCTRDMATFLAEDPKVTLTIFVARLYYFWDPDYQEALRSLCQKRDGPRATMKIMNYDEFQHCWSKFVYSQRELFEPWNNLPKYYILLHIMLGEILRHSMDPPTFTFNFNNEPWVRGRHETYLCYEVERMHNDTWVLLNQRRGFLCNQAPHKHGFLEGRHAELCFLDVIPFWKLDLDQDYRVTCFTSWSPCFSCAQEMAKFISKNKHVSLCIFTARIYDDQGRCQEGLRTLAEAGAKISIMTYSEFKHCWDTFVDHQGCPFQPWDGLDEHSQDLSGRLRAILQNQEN
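Read-out is eYFP fluorescence (Ex 488/Em 500-530) from Vif-expressing HeLa A3G-eYFP cells; more signal means A3G escaped Vif-mediated degradation. Cells plated overnight, compound pinned in, incubated overnight at 37 deg C.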
Giardia killer – Giardia lamblia killing | Giardia lamblia trophozoite viability | activity change, % at 7.66 µM, hits read low | 340,000 tested, 0.15% active | AID 540267; in the data active = activity change below about -80%; inconclusive = between about -30% and that limit;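 also: parasites exposed to compound for two days anaerobically before the ATP read; % is scaled to controls: 0 for no effect and ±100 for the full control effect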
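Compounds were tested on trophozoites seeded at 100 cells/well and held 48 hrs at 37 deg C anaerobically. An ATP-based luminescent kit measured the remaining live cells.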
* hit, by the source's call; ? = inconclusive; . = no result shown. Unless noted, calls follow the shape of the dose curve; as a rule, active = well fitted curve in the direction sought with a large enough effect; inconclusive = small, poorly fitted or top-dose-only effect, or another doubt; inactive = no such curve, though single readings can be large; an effect the other way counts as inactive or inconclusive.

SMILES	IL1B secr inh	MCF10A rerep	SW480 rereplic	Vif-A3F inh	Vif-APOBEC3G blk	Giardia killer
COc1cc(/C=C2\SC(N)=NC2=O)ccc1OCC(=O)Nc1ccc(C)cc1	-103*	8%	-3%	-17%	2%	-1
COc1ccc(CC2=C(O)c3ccccc3C(=O)C2=O)cc1	14	14%	1%	1%	-24%	11
C#CC[N+](C)(C)CCCCCCCCCC	-80*	?	21µM*	-1%	-4%	-16
CC(C)Nc1ccc(Nc2ccnc3cc4ccccc4cc23)cc1	-107*	?	-51%	?	-4%	-2
CCc1nc2c(OCc3cc(Cl)cc(Cl)c3)cccn2c1N(C)C(=O)c1ccc(C)cc1	-57*	.	.	.	-13%	.
CCCCNC(=O)c1ccc2c(=O)n(Cc3ccc(OC)cc3)c(=O)[nH]c2c1	.	.	.	-5%	0%	.
N#Cc1ccc(C(=O)NC(=S)N2CCOCC2)cc1	3	0%	4%	?	4%	9
O=S(=O)(NCCc1nnc2ccc(SCc3c(F)cccc3Cl)nn12)c1ccccc1	.	.	.	0%	5%	.
CCn1c(/C=C/c2c(C)[nH]c3ccccc23)nc2ccccc2c1=O	21	?	?	?	?	-6
Cc1ccccc1-n1c(SCC(=O)Nc2ccccc2Cl)nc2n[nH]c(C)c2c1=N	-1	?	-6%	-2%	-7%	-1
O=S(=O)(c1ccc(NC(=S)N/N=C/c2c3ccccc3cc3ccccc23)cc1)N1CCOCC1	-11	?	13µM*	-20%	-23%	35
CC(=O)N1c2ccc(S(=O)(=O)N3CCC(C(=O)Nc4ccc(C)cn4)CC3)cc2CC1C (configuration not stated)	-19	-1%	-4%	5%	0%	12
CN(C)CCCN(C(=O)COc1ccc(Cl)cc1)c1nc2c(F)cccc2s1	-5	13%	-3%	-1%	2%	-12
CC1Cc2cc(S(=O)(=O)N3CCC(C(=O)Nc4ccccn4)CC3)ccc2N1C(=O)C1CCC1 (configuration not stated)	?	11%	-3%	-10%	5%	4
Cc1ccc(NC(=O)CN2C(=O)N/C(=C/c3ccc(C)s3)C2=O)cc1	9	1%	0%	?	?	-3
COc1ccc(NC(=S)NNc2ccc([N+](=O)[O-])cc2S(=O)(=O)Nc2ccc(C)cc2C)cc1	-84*	?	4%	16%	-5%	6
CCOc1ccc(NC(=O)CCCN2C(=S)NC(C)(C)CC2C)cc1 (configuration not stated)	4	1%	2%	-3%	6%	-4
Cc1ccc(C(=O)c2oc3nc(C)cc(C)c3c2N)cc1	16	9.2µM*	?	-3%	-11%	0
Cn1c(SSc2ccc(-c3cccnc3)n2C)ccc1-c1cccnc1	-98*	204%	?	?	-9%	-3
COc1ccc(CN(C(=O)Cc2coc3ccc(C)cc23)C2CCS(=O)(=O)C2)cc1 (configuration not stated)	.	.	.	4%	1%	.
COc1ccccc1-c1cn[nH]c1-c1ccc(OCc2ccccc2)cc1O	-99*	23µM*	?	2%	-25%	5
Cc1ncc([N+](=O)[O-])n1CCOC(=O)c1cc(Cl)cc(Cl)c1N	15	4%	-2%	6%	0%	-86*
C=CCn1c(=N)c(C(=O)NCCCOC)cc2c(=O)n3cc(C)ccc3nc21	-20	8.2µM*	?	2%	-4%	3
Cc1ccc(S(=O)(=O)N2CCN(C(=O)c3cc(S(=O)(=O)N(C)C)ccc3N3CCCC3)CC2)cc1	-16	12%	?	-1%	2%	27
Cc1cccc(NC(=O)c2ccccc2O)c1C	-61*	-1%	-18%	0%	4%	-10
COc1ccccc1N1CCN(C(=O)c2oc3ccc(Br)cc3c2C)CC1	23	16µM*	?	-8%	?	16
Cc1ccc2c(c1)C(=O)N1[C@H]3c4cc(Cl)ccc4OC[C@@H]3[C@H](c3ccccc3)[C@]1(C)C(=O)N2	-29	10µM*	?	-2%	-27%	12
